Compounds with a hit are over-represented: about 2.9% of the library has one in this group of screens.
FID counter: fluorescent intercalator displacement, NS3 helicase counter-screen | DNA fluorescent intercalator displacement, fluorescence | inhibition, % at 7.9 µM | hit rate 0.17% among 290,000; in the data active means inhibition above about 37%;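 further: 0% = vehicle and 100% = reference compound; higher means more ethidium bromide displaced from hairpin DNA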
MEKK3 PB1 HTS: MEKK3-MEK5 PB1 interaction, increase or decrease. Q99759. binding response (% of control), % at 10 µM. AID 1529. bead-based flow cytometry, Alexa488-MEK5 binding to MEKK3; actives lie on both sides; 0 = blocked by unlabeled MEK5, 100 = vehicle. hit rate 1.4% among 290,000;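 active means binding response more than 3 SD above or below the average of its plate-row segment, actives on both sides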;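 further: Alexa488 bead fluorescence after subtracting the streptavidin-only scavenger bead signal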
MEKK2 WT-MEK5: raises or lowers MEK5 binding to wildtype human MEKK2 PB1 domain | binding response (% of control), % at 10 µM | Q9Y2U5 | bead flow cytometry, Alexa488-MEK5 binding to MEKK2 WT; actives lie on both sides | hit rate 1.1% among 290,000; in the data active means binding response below about 67% or above about 130%
MEKK2 mut-MEK5: signal of MEK5 binding to mutant human MEKK2 PB1 domain; bead flow cytometry, Alexa488-MEK5 binding to MEKK2 mutant; percent response, % at 10 µM; hit rate 0.35% among 290,000; AID 1530; in the data active means percent response above about 24%, passing the limit was not always enough
dFosB act-1: mouse delta FosB homodimer activation; P13346; purified delta FosB, TAMRA-CDK5 oligo fluorescence polarization; percent of positive-control signal above neutral wells; activation, % at 25 µM; hit rate 0.99% among 340,000;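 active means mean activation above about 17%, with every replicate also reaching it, limit read from the data, passing the limit was not always enough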
Target sequence (P13346 whole entry, looked up): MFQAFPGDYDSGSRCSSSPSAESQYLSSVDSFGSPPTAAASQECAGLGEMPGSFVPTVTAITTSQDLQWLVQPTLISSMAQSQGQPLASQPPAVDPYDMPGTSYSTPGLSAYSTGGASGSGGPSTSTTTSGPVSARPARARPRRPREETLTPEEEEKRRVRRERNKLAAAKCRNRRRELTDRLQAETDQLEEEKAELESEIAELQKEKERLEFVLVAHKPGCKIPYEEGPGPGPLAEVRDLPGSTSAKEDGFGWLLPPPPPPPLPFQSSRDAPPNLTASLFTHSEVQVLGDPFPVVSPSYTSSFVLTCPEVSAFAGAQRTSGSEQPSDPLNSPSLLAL
dFosB act-2: enhances mouse delta FosB homodimer binding to DNA; shares compounds with dFosB act-1; purified delta FosB, TAMRA-CDK5 oligo fluorescence polarization; normalised: neutral wells 0, positive control 100; activation, % at 24.9 µM; 2,400 tested, under 10 active; AID 588690;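 active means highest replicate activation at or above 34% and every replicate reaching that threshold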;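 further: higher polarization means more probe DNA bound by delta FosB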
* = called active by the depositor; x = no result shown.

SMILES	FID counter	MEKK3 PB1 HTS	MEKK2 WT-MEK5	MEKK2 mut-MEK5	dFosB act-1	dFosB act-2
CCCn1c(SCC(=O)NCc2ccc(Cl)cc2)n[nH]c1=O	1	101	94	-4	-9	x
O=C(CN1CCSc2ccccc21)NCCCc1ccccc1	-15	96	84	-10	-7	x
COc1ccc(-n2c(=S)[nH]c3cc(C(=O)Nc4cc(C(N)=O)ccc4OC)ccc3c2=O)c(OC)c1	-22	103	99	0	32*	3
COc1cc(OC)c(/C=C2\SC(=O)N(CC(=O)Nc3ccccc3F)C2=O)c(OC)c1	-18	110	107	5	23*	0
Cn1cc(Br)c(C(=O)Nc2sc3c(c2C(N)=O)CCCC3)n1	2	101	103	7	-8	x
O=C(NCCCN1CCOCC1)C1CC(=O)N(c2ccccc2)C1 (configuration not stated)	1	100	105	0	-9	x
COc1cc(C(=O)Nc2ccc(Oc3ncnc4sc(-c5ccccc5)cc34)cc2)cc(OC)c1OC	2	92	99	2	68*	6
CCn1c(C)c(C2=CCN(S(=O)(=O)c3ccccc3)CC2)c2ccccc21	-15	103	107	-2	31*	0
O=C(c1ccsc1)N1CCCC(Nc2cccc(F)c2)C1 (configuration not stated)	-13	100	104	4	4	x
COc1ccc(C(C(=O)NC2CCCCC2)N(C(=O)c2sc(C)nc2C)c2ccccc2)cc1 (configuration not stated)	-2	99	97	-3	-3	x
Cc1ccc(CNC(=O)Cn2nnc(C(=O)Nc3cccc(C)c3C)c2N)cc1	-12	101	100	1	6	x
CC(Oc1ccc(C(=O)c2ccccc2)cc1)C(=O)Nc1ccc(S(N)(=O)=O)cc1 (configuration not stated)	-14	95	97	-3	-10	x
O=C(NCc1ccc(/C=N\NC(=O)C(=O)Nc2ccccc2Br)o1)C(=O)Nc1ccccc1	-12	105	108	2	-6	x
O=C(C1CCC(CNc2nc(=S)[nH]c3ccccc23)CC1)N1CCN(c2ccc(F)cc2)CC1 (configuration not stated)	-36	88	88	-9	37*	1
CCc1cccc(C)c1NC(=O)C1CCN(C(=O)c2ccc([N+](=O)[O-])cc2)CC1	-19	98	95	-5	-6	x
CCOc1ccc(-c2cc(NC(=O)Cn3ncc4c3-c3ccccc3OC4)on2)cc1OCC	-7	101	101	-2	39*	3
N=C1S/C(=C\c2ccccc2F)C(=O)N1c1ccc(F)cc1	1	114	107	0	8	x
Cc1ccc2nc(C)cc(N/N=C/c3cccc(O)c3)c2c1	-19	103	104	5	-5	x
O=C(CCl)NNC(=O)c1c(O)c2ccccc2[nH]c1=O	2	101	106	7	-9	x
C=CCn1c(SCc2csc(-c3ccc(Cl)cc3)n2)nnc1-c1ccccc1OC	-22	100	95	11	2	x
Cc1ccc(Nc2nc(N)nc(CSc3nnc(-c4ccncc4)o3)n2)cc1	-3	110	108	5	66*	1
CC(=O)Nc1ccc(Nc2ncnc(N)c2[N+](=O)[O-])cc1	-7	104	103	6	3	x
Cc1ccc(NC(=O)CN2C(=O)NC(C)(c3ccc(Cl)cc3)C2=O)cc1S(=O)(=O)N1CCOCC1 (configuration not stated)	-26	104	101	-2	-19	x
Cc1ccc2[nH]c(=O)c(-c3nc4cc(C)ccn4c3NCc3ccco3)cc2c1	-10	105	105	5	32*	-5
COc1ccc(C2Nc3cc(OC)ccc3-n3cccc32)cc1 (configuration not stated)	-27	94	94	-13	-10	x
SMILES	FID counter	MEKK3 PB1 HTS	MEKK2 WT-MEK5	MEKK2 mut-MEK5	dFosB act-1	dFosB act-2
c1ccc(CSc2ccc(-c3cccs3)nn2)nc1	-16	105	103	0	-10	x
Cc1cc(CN2CCCC(C(=O)Nc3cccc(-n4cccn4)c3)C2)cc(C)c1O (configuration not stated)	23	102	112	-1	-8	x
CCC1CCC(C(=O)NC(C(=O)Nc2ccc3c(c2)OCCO3)C(C)C)CC1 (configuration not stated)	-9	86	92	-3	24*	9
CN(CC(=O)Nc1ccccc1Cl)C(=O)COC(=O)c1ccc(-c2ccc(O)cc2)cc1	x	x	x	x	45*	0
Cc1c2cnn(CC(=O)NC3CCCC3)c(=O)c2c(C)n1Cc1ccccc1	-25	103	103	-3	-5	x
COc1cccc(Nc2nc3ccc(C(=O)c4ccccc4)cc3n3cnnc23)c1	-3	96	93	-4	19*	0
c1ccc(SCc2nc3ccccc3[nH]2)cc1	-2	99	104	2	-1	x
Cc1ccccc1CNC(=O)C1CCCN(c2nnc(C)c3c(C)n(-c4ccccc4)nc23)C1 (configuration not stated)	17	95	95	0	18*	-4
Cc1ccc(OCCC(=O)OCC(=O)N2CCN(S(=O)(=O)c3ccc(C)cc3)CC2)cc1	x	x	x	x	-2	x
Cc1cc(NC(=O)CSc2nnc(NCc3ccccc3)s2)no1	-7	100	102	0	22*	0
COc1ccc(OC)c(/C=N/NC(=O)CSc2cc(C)nc3c(OC)cccc23)c1	-6	98	92	-9	37*	5
CCOC(=O)c1ccc(S(=O)(=O)NNC(=O)COc2ccc(C)cc2)cc1	-5	89	97	-1	61*	4
COc1cccc(NC(=O)Nc2nnc(CC(=O)NCc3ccccc3)s2)c1	-10	61	56	-6	39*	-3
COc1ccc2c(Cl)c(C(=O)OCC(=O)c3ccc4c(c3)NC(=O)CO4)sc2c1Cl	-1	107	97	1	-5	x
CCOC(=O)c1ccc(NC(=O)CSc2nc(N3CCOCC3)nc(N3CCOCC3)n2)cc1	-13	100	100	-2	24*	2
CC(C)Cc1nnc(NC(=O)CSc2nc(-c3ccccc3)cc(=O)[nH]2)s1	1	67	70	-33	49*	1
Cc1ccc(NC(=O)CSc2nc3nc(C)c(Br)cc3[nH]2)cc1F	-16	101	102	3	57*	-4
CC(C)(C)OC(=O)C[C@@H]1C/C=C\C[C@H](CC(=O)NCCO)C(=O)N2CCC[C@H]2COC1=O	x	x	x	x	-1	x
CC(C)(C)OC(=O)N[C@@H](Cc1ccccc1)c1nnc(SCC(=O)c2ccc(Cl)cc2)o1	-14	96	92	0	44*	7
Cn1nc(C(=O)Nc2ccc(Cl)cc2)cc1C(=O)Nc1ccc(Cl)cc1	-6	101	101	2	8	x
COCCNCC1C(Oc2ccc(Cl)cc2)C(=O)N1c1ccccc1C (configuration not stated)	7	123	112	0	5	x
COC(=O)CNc1nc(Cl)nc(Nc2ccc(Cl)cc2)n1	2	116	107	0	48*	7
